Our source for the growth values is PubChem BioAssay (NCI).

Compounds without any hit were thinned out: in the full panel of roughly 83,000, 20% have a hit.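 The endpoint reported here, percent growth, reads 100 for growth as untreated, 0 for no net growth and -100 for all cells dead.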 Values without a mark were called inactive. Calls of active or inactive are those of the source. How the source made its calls: active means growth percent below 10; inactive means the rest.

Holding throughout (experiment): NCI-60 one-dose screen, 48 h (100 = growth as untreated, 0 = no growth, -100 = all killed)
One assay deals with SK-MEL-2 melanoma. The settings on record: 10 µM unless noted.
A further assay concerns EKVX NSCLC. The settings on record: 10 µM unless noted.
The next assay concerns SN12C renal. The conditions noted are these: 10 µM unless noted.
For the next assay, the system named is UO-31 renal. The conditions noted are these: 10 µM unless noted.
In another assay the test system is TK-10 renal. The conditions noted are these: 10 µM unless noted.
Another assay deals with ACHN renal. The conditions noted are these: 10 µM unless noted.
The test system of a further assay is A498 renal. The conditions noted are these: 10 µM.
For the next assay, the system named is CCRF-CEM leukemia. The settings on record: 10 µM unless noted.
Another assay has as its system HL-60(TB) leukemia. The conditions noted are these: 10 µM unless noted.

As to `CN1C(=O)C23CC4(C56CC78SSC(CO)(C(=O)N7C5Nc5ccccc56)N(C)C8=O)c5ccccc5NC4N2C(=O)C1(CO)SS3` (configuration not stated), the growth with SK-MEL-2 melanoma is -84.6% (active); in the assay on EKVX NSCLC, -62.3% (active); in the assay with SN12C renal, -100% (active); with UO-31 renal, -100% (active); in the assay on TK-10 renal, -90.2% (active); with ACHN renal it was -100% (active). The growth with A498 renal is -98.9% (active); in the assay on CCRF-CEM leukemia, -11.2% (active).

For `COC(=O)[C@@H](C)C[C@H](Cc1ccc(F)cc1)NC(=O)c1csc([C@@H](C[C@H](C(C)C)N(C)C(=O)[C@@H](NC(=O)[C@H]2CCCCN2C)C2CC2)OC(C)=O)n1`, the growth in the assay on SK-MEL-2 melanoma was 24.4%; with EKVX NSCLC, 43.2%; with SN12C renal it was 31.6%; with UO-31 renal, 55.8%; in the assay with TK-10 renal, 72.4%; in the assay with ACHN renal it was 34%. Besides, the growth was 9.1% (active) in the assay with A498 renal and 12.6% with CCRF-CEM leukemia.

With `COc1ccc2c(c1)c(-c1nc(-c3cn(C)c4ncccc34)cs1)cn2CCN1CCOCC1`, the growth in the assay on SK-MEL-2 melanoma was 56%; in the assay with EKVX NSCLC, 61.1%; with SN12C renal it was 34.3%; in the assay with UO-31 renal, 3.02% (active); in the assay with TK-10 renal, 49.4%; in the assay with ACHN renal, 32.1%. Further, the growth is 76.1% in the assay on A498 renal and 31.1% in the assay with CCRF-CEM leukemia.

In the case of `CC1=C(CCCNS(C)(=O)=O)C2=C(C)C3(CC3)[C@@](C)(O)C(=O)C2=C1`, the growth with SK-MEL-2 melanoma is -44.7% (active); in the assay with EKVX NSCLC it was 1.61% (active); in the assay on SN12C renal, 8.84% (active); with UO-31 renal, -32.6% (active); in the assay on TK-10 renal, -14.9% (active); in the assay with ACHN renal, -23.6% (active). The growth in the assay on A498 renal is -43.2% (active); with HL-60(TB) leukemia it was 14%; in the assay on CCRF-CEM leukemia it was 90.9%.

As to `CC(=O)OC[C@]1(C)C=C2C(=O)[C@](C)(O)C3(CC3)C(C)=C2[C@H]1OC(=O)N(C)CCN(C)C(=O)OC(C)(C)C`, the growth with SK-MEL-2 melanoma is -74.3% (active); in the assay with EKVX NSCLC it was -7.18% (active); in the assay with SN12C renal, 14.2%; in the assay on UO-31 renal it was -48.5% (active); in the assay with TK-10 renal it was -8.19% (active); in the assay on ACHN renal it was -8.88% (active). In addition, the growth in the assay on A498 renal was -10.8% (active); in the assay with CCRF-CEM leukemia, 19.9%.

On to `Fc1ccc2c(c1)c(-c1nc(-c3c[nH]c4ncccc34)cs1)cn2CCCCN1CCCCC1`, for which the growth is -76.7% (active) in the assay with SK-MEL-2 melanoma; 23.3% in the assay with EKVX NSCLC; -84.4% (active) in the assay on SN12C renal; -86.9% (active) in the assay with UO-31 renal; -86.1% (active) in the assay on TK-10 renal; -97.4% (active) in the assay with ACHN renal. For the same compound, the growth in the assay with A498 renal was 63.2%; in the assay with CCRF-CEM leukemia, -61.4% (active).

Regarding `COC(=O)[C@@H](C)C[C@H](Cc1ccccc1)NC(=O)c1csc(CC[C@H](C(C)C)N(C)C(=O)[C@@H](NC(=O)[C@H]2CCCCN2C)C(C)C)n1`, the growth in the assay with SK-MEL-2 melanoma is 35.7%; in the assay on EKVX NSCLC, 40.8%; with SN12C renal it was 36.5%; with UO-31 renal, 48.8%; in the assay on TK-10 renal, 60.5%; in the assay with ACHN renal, 45.2%. For the same compound, the growth in the assay on A498 renal was 0.74% (active); in the assay on CCRF-CEM leukemia, 13.8%.

In the case of `c1cnc2[nH]cc(-c3csc(-c4cn(CCCCN5CCCCC5)c5ccccc45)n3)c2c1`, the growth in the assay on SK-MEL-2 melanoma is 97.6%; in the assay on EKVX NSCLC, 83.1%; with SN12C renal, 75.2%; with UO-31 renal it was 49.2%; with TK-10 renal, 124%; in the assay with ACHN renal, 98.5%. The growth in the assay on A498 renal was 95.7%; in the assay with HL-60(TB) leukemia, 47.9%; with CCRF-CEM leukemia, 62.9%.

Turning to `CCOP(=O)(Cc1ccc(C#N)cc1)OCC`, the growth with SK-MEL-2 melanoma was 92.3%; in the assay with EKVX NSCLC, 105%; in the assay on SN12C renal, 97%; in the assay with UO-31 renal, 99.2%; in the assay with TK-10 renal it was 93.4%; in the assay with ACHN renal, 110%. The growth is 98% with A498 renal and 99.3% in the assay on CCRF-CEM leukemia.

`N#CC1(C#N)C(c2ccc(N(CCCl)CCCl)cc2)OC23CCCCC2C1(C#N)C(=N)O3` (configuration not stated): the growth in the assay on SK-MEL-2 melanoma is 122%; in the assay with EKVX NSCLC, 108%; with SN12C renal, 69.1%; in the assay on UO-31 renal, 72.1%; in the assay on TK-10 renal it was 91.9%; with ACHN renal it was 50.2%. Besides, the values for the growth with A498 renal and in the assay with CCRF-CEM leukemia were 56.6% and 77%, respectively.

Regarding `CCCCCCCC[n+]1ccc2ccccc2c1`, the growth is 24.5% in the assay with SK-MEL-2 melanoma; 75.3% with EKVX NSCLC; 48.3% in the assay with SN12C renal; 71% in the assay with UO-31 renal; 62.9% in the assay with TK-10 renal; 94.8% with ACHN renal. The growth was 93.1% with A498 renal and 43.3% in the assay on CCRF-CEM leukemia.

Consider `COC(=O)[C@@H](C)C[C@H](Cc1ccccc1)NC(=O)c1csc([C@@H](C[C@H](C(C)C)N(C)C(=O)[C@H](C)NC(=O)[C@H]2CCCN2C)OC(C)=O)n1`, for which the growth was 43.8% in the assay with SK-MEL-2 melanoma; 69.8% in the assay on EKVX NSCLC; 64.8% in the assay with SN12C renal; 71.8% in the assay with UO-31 renal; 82.7% with TK-10 renal; 68.6% in the assay on ACHN renal. Besides, the figures for the growth with A498 renal, in the assay on HL-60(TB) leukemia and in the assay with CCRF-CEM leukemia were 53.4%, -21.2% (active) and 18.7%, respectively.

For `Cc1c2cc(Cl)c3ccccc3c2c[n+]2ccccc12`, the growth is -16.6% (active) in the assay with SK-MEL-2 melanoma; 43.2% with EKVX NSCLC; -19.4% (active) with SN12C renal; 62% in the assay on UO-31 renal; 93.3% with TK-10 renal; 92.2% with ACHN renal. For the same compound, the results for the growth in the assay on A498 renal, in the assay with HL-60(TB) leukemia and in the assay with CCRF-CEM leukemia were 90.2%, 62.3% and 35.5%, respectively.

As for `CCCCCSC1C2C(=O)C(Br)=CC13CCNc1c(O)c4c5c(c13)=[N+]2CCC=5C=N4` (configuration not stated), the growth with SK-MEL-2 melanoma is -54.8% (active); in the assay on EKVX NSCLC, -56.1% (active); in the assay on SN12C renal, -61.9% (active); in the assay with UO-31 renal, -66.9% (active); with TK-10 renal it was -52.4% (active); in the assay with ACHN renal it was -90.2% (active). Further, the growth is 12.2% with A498 renal, -40.8% (active) in the assay on HL-60(TB) leukemia and -13.5% (active) in the assay on CCRF-CEM leukemia.
